Measured values published in the supplement of paper PMC11732987, “Enantioselective OTUD7B fragment discovery through chemoproteomics screening and high-throughput optimisation” (Communications Chemistry, 2025).

Key:
Experiment in all cases: log2 ratio of Biotin-Ahx-Ub-VS probe labelling (fragment/DMSO); higher = less target engagement (more negative = stronger competition), active = hit call of the paper (q ≤ 0.05, log2 ratio ≤ -1)
Details in all cases: compound concentration: 200 uM; treatment time: 3 h
[1] = biological target: T1, OTUD6B (UniProt Q8N6M0)
T1 sequence (whole entry): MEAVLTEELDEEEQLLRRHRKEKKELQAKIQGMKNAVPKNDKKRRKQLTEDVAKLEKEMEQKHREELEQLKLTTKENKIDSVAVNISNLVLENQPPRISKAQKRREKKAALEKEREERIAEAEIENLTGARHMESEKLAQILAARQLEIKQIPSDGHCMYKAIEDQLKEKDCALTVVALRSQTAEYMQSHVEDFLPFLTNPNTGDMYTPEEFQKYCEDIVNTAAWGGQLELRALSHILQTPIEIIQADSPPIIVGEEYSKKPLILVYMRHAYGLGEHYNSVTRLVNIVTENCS
How it was run: (§1)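 HEK293T lysate, 495 µg per sample in Tris/CHAPS/IGEPAL buffer with protease inhibitors, was treated in triplicate with fragment at 200 µM or vehicle for 3 h and then with Biotin-Ahx-Ub-VS at 0.5 µM final for 1 h. Labelled DUBs were NeutrAvidin-enriched, digested with LysC and trypsin, and run by diaPASEF LC-MS/MS. Spectronaut label-free quantities were global-median-normalised, and values are average log2 fragment/vehicle ratios by unpaired t-test on proteins with ≥2 unique peptides.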

[2] = biological target: T2, OTUD7B (UniProt Q6GQQ9)
T2 sequence (whole entry): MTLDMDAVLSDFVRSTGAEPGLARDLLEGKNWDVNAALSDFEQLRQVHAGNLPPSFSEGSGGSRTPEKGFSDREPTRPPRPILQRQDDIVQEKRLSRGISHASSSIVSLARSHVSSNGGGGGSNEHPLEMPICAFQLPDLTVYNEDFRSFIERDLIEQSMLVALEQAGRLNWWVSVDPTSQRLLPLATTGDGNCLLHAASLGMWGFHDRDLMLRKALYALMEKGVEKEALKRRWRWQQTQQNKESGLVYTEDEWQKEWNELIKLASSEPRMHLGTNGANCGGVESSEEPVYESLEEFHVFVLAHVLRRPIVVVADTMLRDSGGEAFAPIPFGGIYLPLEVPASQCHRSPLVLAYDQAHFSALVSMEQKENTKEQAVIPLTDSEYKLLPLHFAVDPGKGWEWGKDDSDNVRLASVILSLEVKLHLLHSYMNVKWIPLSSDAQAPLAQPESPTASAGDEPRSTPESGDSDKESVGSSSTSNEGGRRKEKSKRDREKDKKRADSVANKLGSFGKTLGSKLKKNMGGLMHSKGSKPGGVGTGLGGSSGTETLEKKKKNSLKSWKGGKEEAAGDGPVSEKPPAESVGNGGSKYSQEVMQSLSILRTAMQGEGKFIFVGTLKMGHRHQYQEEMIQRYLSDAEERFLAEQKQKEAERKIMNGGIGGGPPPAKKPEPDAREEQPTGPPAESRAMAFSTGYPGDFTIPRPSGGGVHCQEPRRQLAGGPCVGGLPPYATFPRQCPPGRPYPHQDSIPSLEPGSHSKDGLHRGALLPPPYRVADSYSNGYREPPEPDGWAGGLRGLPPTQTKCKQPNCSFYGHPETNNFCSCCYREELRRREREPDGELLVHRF
How it was run: as §1

[3] = biological target: PRPF8 (UniProt Q6P2Q9)
How it was run: as §1

[4] = biological target: T3, PSMD7 (UniProt P51665)
T3 sequence (whole entry): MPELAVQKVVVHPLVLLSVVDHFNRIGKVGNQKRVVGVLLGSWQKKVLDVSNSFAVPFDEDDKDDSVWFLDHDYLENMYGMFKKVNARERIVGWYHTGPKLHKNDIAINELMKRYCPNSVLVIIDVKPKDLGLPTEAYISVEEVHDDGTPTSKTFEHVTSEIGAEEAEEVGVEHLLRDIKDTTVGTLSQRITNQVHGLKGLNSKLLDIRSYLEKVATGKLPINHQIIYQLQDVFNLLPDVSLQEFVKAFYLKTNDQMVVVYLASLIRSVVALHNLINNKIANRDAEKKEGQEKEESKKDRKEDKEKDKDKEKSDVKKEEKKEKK
How it was run: as §1

[5] = biological target: UCHL1 (UniProt P09936)
UCHL1, sequence (P09936 whole entry, looked up): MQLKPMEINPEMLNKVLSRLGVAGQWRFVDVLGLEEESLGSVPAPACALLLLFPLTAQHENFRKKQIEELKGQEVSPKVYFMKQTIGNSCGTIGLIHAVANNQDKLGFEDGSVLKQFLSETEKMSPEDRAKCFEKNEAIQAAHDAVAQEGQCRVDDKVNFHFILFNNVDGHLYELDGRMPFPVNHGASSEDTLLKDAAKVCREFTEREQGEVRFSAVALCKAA
How it was run: as §1

[6] = biological target: T4, UCHL3 (UniProt P15374)
T4 sequence (whole entry): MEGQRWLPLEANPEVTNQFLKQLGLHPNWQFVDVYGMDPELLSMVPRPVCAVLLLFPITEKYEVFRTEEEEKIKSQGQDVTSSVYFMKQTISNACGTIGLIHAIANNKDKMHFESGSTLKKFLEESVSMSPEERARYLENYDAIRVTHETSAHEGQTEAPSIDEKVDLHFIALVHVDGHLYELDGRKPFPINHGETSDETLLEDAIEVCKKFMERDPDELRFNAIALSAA
How it was run: as §1

[7] = biological target: T5, UCHL5 (UniProt Q9Y5K5)
T5 sequence (whole entry): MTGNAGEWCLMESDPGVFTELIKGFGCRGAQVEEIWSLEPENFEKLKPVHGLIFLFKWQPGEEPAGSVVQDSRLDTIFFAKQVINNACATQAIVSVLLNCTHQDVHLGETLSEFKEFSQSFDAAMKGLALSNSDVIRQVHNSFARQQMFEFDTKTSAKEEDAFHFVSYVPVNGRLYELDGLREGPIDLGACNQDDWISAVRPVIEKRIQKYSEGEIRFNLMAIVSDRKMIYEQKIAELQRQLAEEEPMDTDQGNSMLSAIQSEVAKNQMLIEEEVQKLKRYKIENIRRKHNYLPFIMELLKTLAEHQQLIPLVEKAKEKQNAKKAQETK
How it was run: as §1

[8] = biological target: USP10 (UniProt Q14694)
USP10, sequence (Q14694 whole entry): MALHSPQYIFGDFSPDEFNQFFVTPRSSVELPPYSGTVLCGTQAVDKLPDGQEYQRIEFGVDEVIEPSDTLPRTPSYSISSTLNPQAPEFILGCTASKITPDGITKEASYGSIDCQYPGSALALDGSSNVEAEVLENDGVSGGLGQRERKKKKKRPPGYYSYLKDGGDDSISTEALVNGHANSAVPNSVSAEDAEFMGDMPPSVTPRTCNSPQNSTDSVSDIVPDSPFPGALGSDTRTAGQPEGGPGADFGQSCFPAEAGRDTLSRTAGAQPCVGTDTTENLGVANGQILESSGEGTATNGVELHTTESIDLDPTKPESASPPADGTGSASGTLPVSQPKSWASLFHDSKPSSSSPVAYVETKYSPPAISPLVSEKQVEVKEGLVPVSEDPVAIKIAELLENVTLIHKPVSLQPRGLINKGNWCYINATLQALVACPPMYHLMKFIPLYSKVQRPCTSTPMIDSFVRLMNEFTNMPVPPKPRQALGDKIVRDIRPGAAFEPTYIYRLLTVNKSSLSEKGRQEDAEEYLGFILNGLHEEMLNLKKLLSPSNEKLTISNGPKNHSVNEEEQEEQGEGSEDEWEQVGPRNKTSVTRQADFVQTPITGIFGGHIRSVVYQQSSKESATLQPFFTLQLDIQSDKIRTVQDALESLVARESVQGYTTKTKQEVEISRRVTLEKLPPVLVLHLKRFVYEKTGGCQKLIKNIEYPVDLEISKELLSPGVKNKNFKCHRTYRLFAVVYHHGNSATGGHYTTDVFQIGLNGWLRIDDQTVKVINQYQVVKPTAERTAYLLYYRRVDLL
How it was run: as §1

[9] = biological target: T6, USP15 (UniProt Q9Y4E8)
T6 sequence (whole entry): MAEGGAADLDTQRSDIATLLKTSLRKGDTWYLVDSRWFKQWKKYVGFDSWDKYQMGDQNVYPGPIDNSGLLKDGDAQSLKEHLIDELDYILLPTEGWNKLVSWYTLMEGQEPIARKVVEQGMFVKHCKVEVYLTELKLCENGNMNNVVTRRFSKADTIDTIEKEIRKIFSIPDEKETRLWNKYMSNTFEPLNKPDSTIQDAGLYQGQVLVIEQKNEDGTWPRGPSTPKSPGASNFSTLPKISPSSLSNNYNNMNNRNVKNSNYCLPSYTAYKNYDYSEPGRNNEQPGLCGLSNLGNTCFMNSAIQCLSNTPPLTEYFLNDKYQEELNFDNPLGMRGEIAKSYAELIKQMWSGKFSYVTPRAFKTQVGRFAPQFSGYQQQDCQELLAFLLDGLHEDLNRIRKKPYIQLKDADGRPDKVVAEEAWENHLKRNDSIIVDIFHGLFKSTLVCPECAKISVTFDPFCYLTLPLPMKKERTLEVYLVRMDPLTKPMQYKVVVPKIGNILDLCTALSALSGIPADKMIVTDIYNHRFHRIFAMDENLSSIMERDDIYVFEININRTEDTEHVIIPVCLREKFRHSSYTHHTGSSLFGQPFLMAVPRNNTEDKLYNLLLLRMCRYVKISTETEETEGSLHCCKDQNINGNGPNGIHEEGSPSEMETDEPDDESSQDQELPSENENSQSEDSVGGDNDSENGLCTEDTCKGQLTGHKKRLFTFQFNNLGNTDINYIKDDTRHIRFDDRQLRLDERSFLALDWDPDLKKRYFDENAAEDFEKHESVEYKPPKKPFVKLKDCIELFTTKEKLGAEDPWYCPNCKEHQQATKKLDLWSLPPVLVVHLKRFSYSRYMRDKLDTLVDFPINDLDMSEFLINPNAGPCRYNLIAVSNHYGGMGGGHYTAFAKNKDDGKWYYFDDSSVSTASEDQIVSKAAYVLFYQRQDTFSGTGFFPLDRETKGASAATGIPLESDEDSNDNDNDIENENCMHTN
How it was run: as §1

[10] = biological target: USP16 (UniProt Q9Y5T5)
USP16, sequence (Q9Y5T5 whole entry, looked up): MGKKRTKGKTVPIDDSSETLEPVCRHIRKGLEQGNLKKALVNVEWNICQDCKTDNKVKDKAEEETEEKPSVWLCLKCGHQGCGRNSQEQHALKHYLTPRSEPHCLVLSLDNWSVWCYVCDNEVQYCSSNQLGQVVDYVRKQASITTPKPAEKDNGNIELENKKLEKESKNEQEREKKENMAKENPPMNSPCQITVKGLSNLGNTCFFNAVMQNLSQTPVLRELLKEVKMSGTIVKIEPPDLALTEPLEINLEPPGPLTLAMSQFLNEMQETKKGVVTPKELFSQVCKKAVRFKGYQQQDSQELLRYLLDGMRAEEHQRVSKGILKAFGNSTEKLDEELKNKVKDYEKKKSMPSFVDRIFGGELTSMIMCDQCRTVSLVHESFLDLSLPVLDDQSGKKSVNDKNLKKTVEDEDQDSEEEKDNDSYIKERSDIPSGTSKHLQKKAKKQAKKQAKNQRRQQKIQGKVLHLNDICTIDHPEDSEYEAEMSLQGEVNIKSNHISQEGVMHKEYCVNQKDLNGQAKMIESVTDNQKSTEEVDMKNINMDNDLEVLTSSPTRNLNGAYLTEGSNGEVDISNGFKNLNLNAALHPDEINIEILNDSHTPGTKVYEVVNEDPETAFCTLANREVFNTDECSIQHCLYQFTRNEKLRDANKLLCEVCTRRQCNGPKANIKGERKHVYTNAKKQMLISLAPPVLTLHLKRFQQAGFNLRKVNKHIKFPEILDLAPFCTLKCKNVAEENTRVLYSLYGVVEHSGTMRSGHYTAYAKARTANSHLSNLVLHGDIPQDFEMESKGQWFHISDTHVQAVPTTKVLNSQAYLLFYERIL
How it was run: as §1

Measured: log2 ratio of Biotin-Ahx-Ub-VS probe labelling

O=C(CCl)N1CCc2[nH]c3ccccc3c2C1
inactive: [1] -0.206 | [3] -0.175 | [4] -0.319 | [6] -0.675 | [7] -0.893 | [8] -0.119 | [10] 0.191
active: [2] -1.05 | [5] -1.24 | [9] -1.46
